# Bioassay records: PubChem BioAssay, National Center for Advancing Translational Sciences (NCATS)
# CBFb-RUNX1 inh: inhibitors of human CBF-beta and RUNX1 interaction. Potency, µM (highest dose often 59.8 µM), without a hit: at the highest dose activity, negative = inhibition, most hits filed as inhibitors. AID 1477. 230,000 tested, under 10 active. Q01196+Q13951. AlphaScreen CBFb-His/RUNX1-biotin binding, biochemical; note: % of control where 0% means no effect
#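 AlphaScreen binding: CBFb-His and RUNX1-biotin (30 nM each) preincubated 20 min, compound added for 15 min, then nickel and streptavidin beads for 90 min, all at room temperature. Disruption of the interaction by any mechanism counts as activity.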
# Tau FP inhib: inhibitors of human tau fibril formation; P10636; K18 P301L tau heparin fibrillization, Alexa594 FP, 6 h; Potency, µM (highest dose often 57.7 µM), for inactives: at the top dose activity, negative = inhibition, most hits filed as inhibitors; 280,000 tested, 0.39% active; AID 1468; note: potency is the fitted concentration of half-maximal effect; % is set by controls: 0 for no effect and ±100 for the full control effect; nearly all actives have a fitted effect of over 55% in size
# Target sequence (P10636 561-689 P618L limits assumed): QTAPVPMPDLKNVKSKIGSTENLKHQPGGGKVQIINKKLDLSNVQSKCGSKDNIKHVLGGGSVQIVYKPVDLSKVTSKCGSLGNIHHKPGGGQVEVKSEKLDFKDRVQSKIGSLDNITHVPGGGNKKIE
#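 Steps: dispense K18 P301L tau (15 uM plus 0.24 uM Alexa 594 tracer, final) in pH 7 sodium acetate; add compound; add heparin (20 uM final); incubate 6 hr, 37 C; add ThT (30 uM final); after 1 hr ambient, read FP.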
# Tau fluor cs: counter-screen for tau fibril formation inhibitors; Potency, µM (top dose mostly 57.7 µM), inactives show top-dose activity change, negative = decrease; 280,000 tested, 0.93% active; tau K18 P301L Alexa594 fluorescence, heparin fibrillization; note: potency is the fitted concentration of half-maximal effect; % is set by controls: 0 for no effect and ±100 for the full control effect; nearly all actives have a fitted effect of over 55% in size
#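 Human tau K18 P301L (15 uM unlabeled, 0.24 uM Alexa 594-labeled) in 100 mM sodium acetate pH 7 with 20 uM heparin, 6 hr at 37 C. ThT 30 uM added, 1 hr ambient; Alexa 594 FP and total fluorescence read at 555/632 nm.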
# Tau fibril ThT: blocks human tau fibril formation measured by thioflavin T. AID 1460. Potency, µM (top dose mostly 57.4 µM), for inactives: at the top dose activity, negative = inhibition, most hits filed as inhibitors. recombinant tau K18 P301L (four-repeat tau fragment), heparin-induced fibrillization, ThT fluorescence. 270,000 tested, 2.1% active; note: potency is the fitted concentration of half-maximal effect; % is set by controls: 0 for no effect and ±100 for the full control effect; nearly all actives have a fitted effect of over 55% in size
#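 Aggregation was driven by heparin (20 uM final) acting on recombinant tau […] bearing P301L in 100 mM sodium acetate pH 7; fibrils were detected with Thioflavin T.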
# Lamin A splicing: changes lamin A minigene splicing in HeLa cells | HeLa LMNA splicing GFP/RFP minigene ratio, 48 h | Potency, µM (highest dose often 46.1 µM), for the others: at the highest dose ratio change, negative = inhibition, actives largely listed as inhibitors | 200,000 tested, 0.01% active | AID 1487; active = well fitted inhibition curve with a large enough effect in the signal ratio, with a control signal flat, not every such curve was filed as active; inconclusive = small, poorly fitted or top-dose-only effect, or effect the other way, or a change in a side signal; the % refers to the signal ratio; note: potency is the fitted concentration of half-maximal effect; % is set by controls: 0 for no effect and ±100 for the full control effect
#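 S3 HeLa cells stably expressing lamin A-EGFP splicing minigene plus DsRed2, 600 cells/well, 48 h compound exposure at 37C. Laser-scanning cytometry; analysed as GFP (500-530 nm)/RFP (575-640 nm) total intensity ratio; 0.5% DMSO vehicle.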
# JMJD2E inh: blocks human JMJD2E demethylase activity | Potency, µM (series often up to 57.1 µM), without a hit: at the highest dose activity change, negative = inhibition, hits mostly inhibitors | JMJD2E catalytic domain, FDH-coupled NADH fluorescence (FDH is formaldehyde dehydrogenase) | B2RXH2 | 230,000 tested, 1.6% active | AID 2147; active = well fitted inhibition curve with a large enough effect, not every such curve was filed as active; inconclusive = small, poorly fitted or top-dose-only effect, or another doubt; inactive = no such curve, though single readings can be large or run the other way;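 note: potency is the fitted concentration of half-maximal effect; 0% = wells with enzyme and -100% = buffer wells without enzyme; nearly all actives have a fitted effect of over 50% in size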
# Target sequence (B2RXH2 1-337 limits assumed): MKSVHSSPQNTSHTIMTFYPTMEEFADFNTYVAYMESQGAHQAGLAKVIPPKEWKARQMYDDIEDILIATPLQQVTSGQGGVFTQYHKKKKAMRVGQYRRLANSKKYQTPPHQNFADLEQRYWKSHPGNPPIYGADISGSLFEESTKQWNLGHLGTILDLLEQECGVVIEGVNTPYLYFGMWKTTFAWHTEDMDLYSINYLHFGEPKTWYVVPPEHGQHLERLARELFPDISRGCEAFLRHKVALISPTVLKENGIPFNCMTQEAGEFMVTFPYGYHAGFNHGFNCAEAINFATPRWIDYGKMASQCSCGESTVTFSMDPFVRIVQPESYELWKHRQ
# An asterisk follows results filed as active; ? = inconclusive; . = not tested or not shown; ! = not active in a repeat; [ ] = dose if it differs, or a comment. Shown are actives, neighbours in structure and some others; about 3.2% of the full set was active somewhere. Unless noted, calls come from the whole dose curve; as a rule, active = well fitted curve in the direction sought with a large enough effect; inconclusive = small, poorly fitted or top-dose-only effect, or another doubt; inactive = no such curve, though single readings can be large; an effect the other way counts as inactive or inconclusive.
SMILES,CBFb-RUNX1 inh,Tau FP inhib,Tau fluor cs,Tau fibril ThT,Lamin A splicing,JMJD2E inh
CCCN1C(=O)/C(=C/c2c(N3CCNC(=O)C3CC(=O)OCC)nc3c(C)cccn3c2=O)SC1=S (centres undefined),3%,-12%,3%,13µM*,.,1%
COc1ccc(NC(=O)Nc2cccs2)cc1OC,-24%,2%,?,16µM*,6%,?
Cc1ccc2[nH]c(-c3cccc(N)c3)cc2c1,-16%,?,14µM*[quencher],10µM*,-15%,?
Cc1cc(/C=C2/C(=O)NN(c3ccccc3)C2=O)c(C)n1-c1ccc(O)cc1,-19%,11%,-22%,13µM*,3%,-7%
COC(=O)CCC(=O)OC1(C)C(=O)C2=CN(CCN3CCOCC3)C(c3ccc(OC)cc3)=CC2=C(Br)C1=O (centres undefined),3%[13.1 µM],?,-2%[11.6 µM],7.1µM*!,-15%[9.22 µM],?
NC(=S)N/N=C/c1ccc2ccccc2c1,2%,-2%,-3%,12%,?,-3%
COc1cc([N+](=O)[O-])cc(/C=N/NC(=O)c2cc(C)nc3ccccc23)c1O,?,-8%,-22%,14µM*,.,25µM*
CN(C)c1ccc(CC2C(=O)Nc3ccccc32)cc1 (centres undefined),-9%,?,?,32µM*,.,3.2µM*
Cc1ccc(C)c(-c2ccc(C(=O)O)o2)c1,?,8%[126 µM],-9%[126 µM],-17%[126 µM],.,.
Nc1ccc(N=Nc2ccc(N)cc2)cc1,-15%,1%,-20%,11µM*,-10%[9.22 µM],-7%
CC(C)(C)c1ccc(OCc2ccc(C(=O)N/N=C/c3ccc([N+](=O)[O-])cc3)o2)cc1,1%,6%,8.9µM*[quencher],?,2%,-2%
Cc1nc(NC(=O)CC(C)C)sc1-c1csc(Nc2ccc(Cl)cc2Cl)n1,2%,9%,22µM*[quencher],?,?,-26%
Nc1ccc2nc3c(=O)n(CCc4ccccc4)c(=O)[nH]c3nc2c1,-11%,?,?,.,.,1.8µM*
Cc1cc(=O)n2[nH]c(C)c(-c3ccccc3)c2n1,6%,0%,-4%,-8%,?,-12%
COC(=O)CC1Oc2cc3oc4c(c3cc2O1)C(=O)CC(C)(C)C4 (centres undefined),10%,-2%,-10%,-12%,.,-16%
Cc1ccc(NCC(=O)N/N=C/c2cc3ccccc3nc2Cl)cc1,-8%,2%,?,18µM*,5%,-11%
O=C(/C(=C\c1ccccc1)c1nc2ccccc2[nH]1)c1ccc(Cl)cc1,-11%,?,-24%,22µM*,?,2%
Oc1c(C(c2ccc(Cl)cc2Cl)N2CCOCC2)sc2nc(-c3ccco3)nn12 (centres undefined),.,2%,-15%,-11%,-1%[46 µM],.
CC1CCC(C(C)C)C(OC(=O)COC(=O)c2ccc(=O)[nH]c2)C1 (centres undefined),14%,2%,-15%,-13%,?,2%
COc1ccc(OC)c(NS(=O)(=O)c2ccc3c(c2)CCC(=O)N3)c1,0%,-4%,-2%,-4%,8%,6%
CN=c1scc(-c2cccs2)n1/N=C/c1ccc(O)c(O)c1O,?,?,20µM*[quencher],13µM*,-11%,14µM*
O=C(/C=C1\C(=O)Nc2ccccc21)/C=C1\C(=O)Nc2ccccc21,-27%,?,-25%,28µM*,.,?
COc1cc(OC)cc(C(=O)Nc2cc(-c3nc4cccnc4s3)ccc2C)c1,.,?,-29%,-12%,?,.
CCCC(=O)Oc1c(Sc2ccc(C)cc2)c(C)nn1-c1ccccc1,.,?,-28%,25µM*,.,.
COC(=O)c1c(-c2cccs2)csc1NC(=O)COc1ccc(C(C)C)cc1,.,?,-17%,28µM*,14%[46 µM],.
SMILES,CBFb-RUNX1 inh,Tau FP inhib,Tau fluor cs,Tau fibril ThT,Lamin A splicing,JMJD2E inh
CC(C)(C)c1ccc(/C=C/C(=O)Nc2ccc3c(c2)OCCO3)cc1,-2%,?,10µM*[quencher],?,.,-15%
COc1ccc(OC)c(C2CC(=O)N3CN(c4ccccc4F)CSC3=C2C#N)c1 (centres undefined),?,25µM*,-23%,28µM*,2%,2.2µM*
COc1ccc(C2c3c(n(C)c4ccccc34)C(=O)N2CC(=O)Nc2cc(Cl)ccc2C)cc1 (centres undefined),.,-6%,-16%,8%,.,.
O=C(O)c1cc(NC(=O)c2ccc(Cl)c([N+](=O)[O-])c2)cc(C(=O)O)c1,-14%,2%,-1%,-2%,.,?
CC(=O)c1cccc(NC(=O)Cn2ccn3nc(-c4ccccc4)cc3c2=O)c1,.,-4%,8%,11%,18%[46 µM],.
O=[N+]([O-])c1ccc(C2=NN(CCO)C(=Nc3ccc(OC(F)(F)F)cc3)SC2)cc1,-9%,14%,?,14µM*,24%[46 µM],-4%
CCOc1ccccc1NC(=O)C(OC(=O)c1ccc(CC)cc1)c1ccccc1 (centres undefined),?,-2%,-11%,-5%,5%,-1%
COc1ccc(C2Nc3ccc4ccccc4c3-c3c2c(=O)oc2ccccc32)cc1 (centres undefined),-11%,?,?,6%,2%,3.2µM*
COc1cc(C(Nc2ccccn2)c2ccc3ccc(C)nc3c2O)cc(OC)c1O (centres undefined),-22%,?,?,16µM*,?,22µM*
O=C(Nc1nc(-c2ccccn2)cs1)c1ccc([N+](=O)[O-])o1,.,?,?,13µM*,.,?
CC(C)C[C@H](NC(=O)[C@H](CO)NC(=O)[C@H](C)NC(=O)[C@H](CCCN=C(N)N)NC(=O)[C@H](CCCN=C(N)N)NC(=O)[C@@H](N)CC(C)C)C(=O)NCC(=O)O,9%,.,.,.,.,.
CCOC(=O)C1=C(C)N=C2c3ccccc3C(=O)C2C1c1ccc(C)cc1 (centres undefined),-3%,10%,-27%,?,1%,32µM*
CCCCc1nc2c(c3c1C[C@H](C)OC3)CN(S(=O)(=O)c1ccc(Cl)c3nonc13)CC2,1%[13.1 µM],7%[11.6 µM],-4%[11.6 µM],5%[11.5 µM],?,5%[11.4 µM]
COc1cccc(-n2cc(C(=O)NCc3ccc(C)cc3)c3ccccc3c2=O)c1,.,1%,-2%,1%,7%[46 µM],.
COc1cc(OC)cc(-n2nnc(-c3nc(-c4ccccc4Cl)no3)c2N)c1,.,-18%,?,?,.,.
Cc1cc(O)c(C=O)c2c1C(=O)Oc1c(C)c(O)c3c(c1O2)C(O)OC3=O (centres undefined),-12%,?,?,7.9µM*,.,?
COC(=O)c1c(-c2cccs2)csc1NC(=O)c1cc(OC)cc(OC)c1,.,?,-29%,?,1%[46 µM],.
C=C(C)COc1ccc(-c2[nH]ncc2-c2ccccc2OC)c(O)c1,-7%,-5%,16µM*[quencher],?,?,-9%
N#C/C(=N/Nc1ccc(OC(F)(F)F)cc1)C(N)=S,-26%,4%,?,6.3µM*,.,-4%
COC(=O)CCSc1cc(NCCOC(C)=O)c([N+](=O)[O-])c2nonc12,-15%,-10%,?,11µM*,2%,1%
Cc1ccc(NC2=C(N3CCOCC3)C(=O)c3ccccc3C2=O)cc1,-2%,?,?,?,-14%,?
